# Among all 2,500 compounds or so, about 2,100 (84%) were called active.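 The calls were made as follows: active = toxic compounds, whose cell viability fell below 70% of untreated control cells; inactive = the rest.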 The set was probably picked from earlier hits. Only a sample is shown. Results with a measured potency or affinity are listed apart.
# Assay: HEp-2 cell cytotoxicity, dose response, cytotoxicity control for RSV inhibitor project, HTS (AID 2410);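 also: cells exposed to compound for six days before readout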
# Details: HEp-2 viability, luminescence, cytotoxicity counter-screen; series mostly up to 50 µM
row,SMILES,outcome
1,CCOc1cc(/C=N/O)cc(Br)c1OCc1ccc(Cl)cc1,inactive
2,COc1ccc(OC)c(-n2c(SCC(=O)NCc3ccco3)nnc2-c2c[nH]c3ccccc23)c1,inactive
3,O=c1[nH]c(/C=C2\C=Nc3ccccc32)c(O)n1Cc1ccccc1F,inactive
4,COc1ccc(-c2nc[nH]c2[N+](=O)[O-])cc1,inactive
5,C=CCN1C(=O)N(/C=C/C)c2cccc3cccc1c23,inactive
6,CCOC(=O)C1=C(C)N=c2s/c(=C/c3ccc(OCC(=O)O)c(OC)c3)c(=O)n2C1c1ccc(Cl)cc1 (stereo unspecified),inactive
7,CCCC(c1nnnn1CC(=O)OCC)N(Cc1cc2c(C)cc(C)cc2[nH]c1=O)C1CCCC1 (stereo unspecified),inactive
8,COc1ccc(NC2c3ncccc3C(=O)N2Cc2cccs2)cc1 (stereo unspecified),inactive
9,CC(=O)Nc1ccc2c(CSc3nnc(N)s3)cc(=O)oc2c1,inactive
10,C=CCSc1nnc2nc3c(nn12)c1cc(C)ccc1n3CC=C,inactive
11,c1csc(-c2nn3c(Cn4cnc5ccccc54)nnc3s2)c1,inactive
12,O=C1c2ccccc2C(=O)N1CCCCN(C(=O)c1ccco1)c1ccc(Cl)cc1,inactive
13,NC(=O)N\N=C/C=C/C=C/c1ccc(F)cc1,inactive
14,CNC(=S)N/N=C(\C)c1cccc(C(F)(F)F)c1,inactive
15,Nc1ccc(C(=O)N/N=C2\CCCc3c2[nH]c2ccccc32)cc1,inactive
16,CCC(=O)N(CC(=O)Nc1sc(C)c(C)c1C(N)=O)C1CCCC1,inactive
17,COc1ccccc1CN1C[C@@H]2C[C@@H](c3ccc(C)c(C)c3)N3CCC[C@@]23C1=O,inactive
18,Cc1ccc(C(=O)N/C(=C\c2ccc(C(C)C)cc2)C(=O)NCCCN2CCOCC2)cc1,inactive
19,Cc1ccc(-c2nc3cc(N)ccc3o2)c(C)c1,inactive
20,Cc1cc2nc(-c3ccc(NC(=O)C(C)C)cc3)oc2cc1C,inactive
21,CCCC(=O)Nc1ccc(-c2nc3cc(C)c(C)cc3o2)cc1,inactive
22,O=C(c1ccc(F)cc1Cl)N(c1ccccn1)C1CCCCC1,inactive

row,SMILES,outcome
1,c1csc(-c2nn3c(Cn4nnc5ccccc54)nnc3s2)c1,inactive
2,Cn1c(NCc2cc(Br)ccc2O)nc2ccccc21,inactive
3,COc1cc(C)c2occ(/C(C)=N\O)c2c1,inactive
4,COc1cc(/C=C(\C#N)c2nc3ccccc3s2)ccc1OCC(=O)Nc1ccccc1,inactive
5,O=C(Oc1ccc(-c2cnc3ccccc3n2)cc1)c1ccco1,inactive
6,OCCC1CN(Cc2cccn2-c2nccs2)CCN1CCc1ccccc1 (stereo unspecified),inactive
7,CS(=O)(=O)c1ccc(Cl)c(NC(=O)c2ccc3ccccc3c2)c1,inactive
8,O=C(Nc1ccccn1)C1COc2ccccc2O1 (stereo unspecified),inactive
9,CCOC(=O)c1c(NC(=O)C2COc3ccccc3O2)sc2c1CC(C)(C)NC2(C)C (stereo unspecified),inactive
10,O=C(CCn1c(=O)c2ccccc2n(Cc2cc(=O)n3ccccc3n2)c1=O)NCc1ccco1,inactive
11,NC(=O)COc1ccc2c3c(c(=O)oc2c1)CCCCC3,inactive
12,CCOC(=O)c1c(C)oc2c1cc(O)c1ccccc12,inactive
13,Cn1c2ccccc2c2cc([N+](=O)[O-])ccc21,inactive
14,CC(=O)Cc1nsc(NC(=O)c2oc(-c3ccccc3Cl)cc2C)n1,inactive
15,Cc1ccc(NC(=O)c2ccc(NS(=O)(=O)c3cccc4cccnc34)cc2)cc1,inactive
16,Cn1c(=O)c2c3c(sc2n2cnnc12)CCC3,inactive
17,Cc1ccc(S(=O)(=O)N2CCC(C(=O)OCC(=O)N3CCCC3=O)CC2)cc1C,inactive
18,O=C(CNC(=O)c1ccco1)N=Nc1c(O)[nH]c2ccc([N+](=O)[O-])cc12,inactive
19,O=C(N=Nc1c(O)[nH]c2ccc([N+](=O)[O-])cc12)c1ccccc1[N+](=O)[O-],inactive
20,COc1ccc(Cl)cc1NC(=O)C1(c2cccs2)CCOCC1,inactive
21,Cc1ccc(NC(=O)CN(C)S(=O)(=O)c2cccc3cccnc23)c(C)c1,inactive
22,COc1ccccc1CNC(=O)C1CCCN1S(=O)(=O)c1cccc2cccnc12 (stereo unspecified),inactive

row,SMILES,outcome
1,Cc1ccc(-c2csc3nc(C)n(N)c(=O)c23)o1,inactive
2,C=C(C)C(=O)Nc1cccc(C2=NOC3(C2)C[C@@H](C(N)=O)N(C(=O)c2ccc(OC)cc2)C3)c1 (stereo partly specified),inactive
3,CCOC(=O)c1ccc2[nH]c3c(c2c1)CN(C)CC3,inactive
4,C/C(N)=C(/C#N)C(=O)COC(=O)c1cc2c(s1)CCCC2,inactive
5,CNS(=O)(=O)c1ccc(OC)c(-c2nnc3c4ccccc4c(C)nn23)c1,inactive
6,COc1ccc(C(C(=O)NC2CCCC2)N(C(=O)c2snc(C(N)=O)c2N)c2cc(C)ccc2OC)cc1OC (stereo unspecified),inactive
7,C=C(C)Cn1c(N2CC(C)CC(C)C2)nc2c1c(=O)[nH]c(=O)n2C (stereo unspecified),inactive
8,Brc1cccc(-c2nc(-c3ccncc3)no2)c1,inactive
9,CC(C)(C)c1cc(NC(=O)c2cc(F)c(F)c(F)c2F)no1,inactive
10,Cc1ccc(N2C=Nc3ccc(C)c4nc(C)cc2c34)cc1,inactive
11,CC1(C)CC(=O)C2=C(C1)OC(N)=C(C#N)C2C#Cc1ccccc1 (stereo unspecified),inactive
12,O=C(O)c1cc(-c2ccc(/C=C3\NC(=O)N(c4ccc(Cl)cc4)C3=O)o2)ccc1Cl,inactive
13,CC(=O)Oc1cc(OC(C)=O)c2c(C)cc(=O)oc2c1,inactive
14,COc1cc(/C=N/O)cc(Br)c1OCc1cccc(Cl)c1,inactive
15,Cc1ccc(-n2c(=O)c3sccc3n(Cc3cc(=O)n4ccccc4n3)c2=O)cc1,inactive
16,COc1ccc(-n2c(SCC(=O)/C(C#N)=C(\C)N)nc3ccccc3c2=O)cc1OC,inactive
17,Nc1ccc(Sc2cc(Cl)nc(N)n2)cc1,inactive
18,Cc1ccc(OCC(=O)Nc2c[nH]c(=O)[nH]c2=O)cc1C,inactive
19,CCC(=O)Nc1ccc(C(=O)OCC(=O)c2ccc(C)c([N+](=O)[O-])c2)cc1,inactive
20,COc1ccc(C(=O)N2CC(c3ccc(Cl)cc3)CC2=O)cc1 (stereo unspecified),inactive
21,CCn1c2ccccc2c2cc(NC(=O)C(=O)NCC3CCCO3)ccc21 (stereo unspecified),inactive
22,CSc1nc(C)c(C(=O)Nc2ccccc2)c(-c2ccco2)c1C#N,inactive

row,SMILES,outcome
1,Cn1c(=NC(=O)c2ccco2)sc2ccccc21,inactive
2,Cc1ccc(C(=O)OCC(=O)c2c[nH]c3ccccc23)cc1NC(=O)c1ccco1,inactive
3,CC[C@@]12C(=O)N(c3ccc(OC)cc3)C(=O)N1[C@H](c1ccc(Cl)cc1)[C@@H]1C(=O)N(C3CCCCC3)C(=O)[C@@H]12,inactive
4,CCOC(=O)c1sc2nc(C)[nH]c(=O)c2c1C,inactive
5,CCOC(=O)c1sc2nc(COC(=O)c3c(F)cccc3F)[nH]c(=O)c2c1C,inactive
6,Cc1nn(Cc2ccc(F)cc2)c(C)c1NC(=O)c1cnn2c1NC(c1ccccc1)CC2C(F)(F)F (stereo unspecified),inactive
7,CCN(c1cc(C)cc(C)c1)S(=O)(=O)c1nnc(NC(=O)C(C)C)s1,inactive
8,O=C(c1ccc(Br)o1)N1CCN(c2ccc3nnc(-c4ccccc4)n3n2)CC1,inactive
9,Cc1ccc(S(=O)(=O)N2CCN(C)CC2)cc1-c1nnc2c3ccccc3c(C)nn12,inactive
10,COc1ccc(C(=O)O/N=C2\C(=O)N(C)c3ccccc32)cc1,inactive
11,N#Cc1cc(Cl)c(N2CCOCC2)cc1C#N,inactive
12,O=C(O)CSc1cn(Cc2ccccc2)c2ccccc12,inactive
13,O=C(Nc1cc(Cl)cc(Cl)c1)c1ccc(Cn2c(=O)[nH]c3ccsc3c2=O)cc1,inactive
14,CC1CCN(C(=O)Cn2c(=O)n(-c3ccc(F)cc3)c(=O)c3sccc32)CC1,inactive
15,COc1ccc(S(=O)(=O)NC(C)(C)C)cc1-c1nnc2c3ccccc3c(C)nn12,inactive
16,O=C1c2cccnc2C(Nc2ccc(Cl)cc2)N1Cc1cccs1 (stereo unspecified),inactive
17,O=C(Nc1ccc2c(c1)CCC2)c1ccc(F)cc1,inactive
18,Cn1ncc(Cl)c1C(=O)Nc1ccc(Cl)cn1,inactive
19,COc1ccccc1C(=O)NCCNc1nc2cc(C)cc(C)c2cc1C#N,inactive
20,CN(C)c1ccc(C2CC(c3cccc(NS(C)(=O)=O)c3)=NN2C(=O)c2ccccc2)cc1 (stereo unspecified),inactive
21,CCc1cccc2c(C(=O)COC(=O)c3ccccc3)c[nH]c12,inactive
22,CCc1nn(CCCC(=O)NCc2ccccc2Br)c(=O)c2cc3occc3n12,inactive

row,SMILES,outcome
1,Cc1ccc(CNc2ccc([N+](=O)[O-])cc2C(N)=O)cc1,inactive
2,CC(C)Cc1nc2n[nH]c(N)c2c2c1CCC2,inactive
3,COc1ccc(CN2C(=O)c3cccnc3C2Nc2cc(Cl)c(OC)cc2OC)cc1 (stereo unspecified),inactive
4,CC(Oc1ccccc1F)C(=O)Nc1ccc2ccccc2c1 (stereo unspecified),inactive
5,COc1cc(OC)cc(C(=O)NCCNc2nc3cc(C)cc(C)c3cc2C#N)c1,inactive
6,O=C1c2cccnc2C(Nc2ccccc2)N1Cc1ccco1 (stereo unspecified),inactive
7,Cc1cc(C)c2c(c1)c(C)cc1nnc(SCC(=O)NCc3ccco3)n12,inactive
8,CS(=O)(=O)N1CCC(Oc2ccccc2C(=O)N2CCN(CC3CC3)CC2)CC1,inactive
9,COc1cc(NC2c3ccccc3C(=O)N2Cc2ccc3c(c2)OCO3)cc(OC)c1OC (stereo unspecified),inactive
10,COc1ccc(NC2c3ccccc3C(=O)N2Cc2ccccc2Cl)cc1OC (stereo unspecified),inactive
11,CCN(CC)S(=O)(=O)c1cc(C(=O)c2nccn2C)ccc1Cl,inactive
12,Cc1ccc(C2C3CSCC=C3C(C#N)=C(N)C2(C#N)C#N)cc1 (stereo unspecified),inactive
13,O=C(CSc1ccc2ccccc2c1)NC1CCCc2ccccc21 (stereo unspecified),inactive
14,CCC1CCc2c(sc(NC(C)=O)c2C#N)C1 (stereo unspecified),inactive
15,COCCNC(=S)N1CCc2cc(OC)c(OC)cc2C1COc1cc(C)cc(C)c1 (stereo unspecified),inactive
16,Cc1c(-c2ccccc2)c(=O)oc2ccc(O)cc12,inactive
17,O=C(CCn1c(=O)c2sccc2n(Cc2cc(=O)n3ccccc3n2)c1=O)NCc1ccco1,inactive
18,O=C(CCCn1c(=O)c2sccc2n(Cc2cc(=O)n3ccccc3n2)c1=O)NCc1ccco1,inactive

# Source: PubChem BioAssay AID2410 (Southern Research Specialized Biocontainment Screening …, 2010)
